# From PubChem BioAssay AID720551 (National Center for Advancing Translational Sciences (NCATS), 2013)
# The campaign covered roughly 340,000 compounds. About 1,300 (0.38%) were called active. The list comes from a sample in which actives are over-represented; it also holds similar structures and randomly drawn compounds. A number with no mark means an inactive call.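 How the source made its calls: active means maximum activity change below -70%; inconclusive means maximum activity change between -70% and -50%; inactive means maximum activity change above -50%.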
# Target: Voltage-gated inwardly rectifying potassium channel KCNH2 (Homo sapiens) (UniProt Q12809)
# Sequence (Q12809 whole entry, looked up): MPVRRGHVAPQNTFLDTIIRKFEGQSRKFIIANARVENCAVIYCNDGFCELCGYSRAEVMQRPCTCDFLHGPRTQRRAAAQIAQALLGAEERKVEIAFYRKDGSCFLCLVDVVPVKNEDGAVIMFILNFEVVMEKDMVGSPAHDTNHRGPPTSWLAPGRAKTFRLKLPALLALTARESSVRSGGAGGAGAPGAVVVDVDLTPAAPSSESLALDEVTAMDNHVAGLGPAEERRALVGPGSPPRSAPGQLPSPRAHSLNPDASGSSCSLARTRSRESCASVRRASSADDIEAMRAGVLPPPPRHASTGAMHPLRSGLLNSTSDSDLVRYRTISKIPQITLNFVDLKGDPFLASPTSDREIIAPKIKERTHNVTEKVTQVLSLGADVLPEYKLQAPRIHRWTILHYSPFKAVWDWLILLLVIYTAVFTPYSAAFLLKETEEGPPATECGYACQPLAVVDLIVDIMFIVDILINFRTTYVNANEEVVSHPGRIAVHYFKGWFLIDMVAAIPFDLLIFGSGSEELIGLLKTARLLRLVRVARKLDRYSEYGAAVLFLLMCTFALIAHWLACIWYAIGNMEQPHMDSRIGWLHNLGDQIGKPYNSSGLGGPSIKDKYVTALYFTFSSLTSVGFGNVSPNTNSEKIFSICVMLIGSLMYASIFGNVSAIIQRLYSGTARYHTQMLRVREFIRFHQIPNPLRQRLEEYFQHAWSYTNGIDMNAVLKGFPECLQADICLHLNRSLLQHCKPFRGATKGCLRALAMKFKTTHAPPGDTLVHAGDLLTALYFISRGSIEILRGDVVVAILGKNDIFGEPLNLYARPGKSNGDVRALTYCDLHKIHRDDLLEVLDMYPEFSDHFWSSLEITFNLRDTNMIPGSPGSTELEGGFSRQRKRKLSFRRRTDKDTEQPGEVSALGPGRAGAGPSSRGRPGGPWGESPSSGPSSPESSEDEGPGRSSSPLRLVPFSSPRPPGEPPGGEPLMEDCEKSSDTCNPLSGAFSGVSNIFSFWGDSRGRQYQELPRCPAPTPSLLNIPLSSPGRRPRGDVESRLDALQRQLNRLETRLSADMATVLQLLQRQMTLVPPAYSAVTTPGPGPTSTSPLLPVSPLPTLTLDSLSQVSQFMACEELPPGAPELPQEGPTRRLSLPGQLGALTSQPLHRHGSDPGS
# Assay: qHTS for Inhibitors of KCHN2 3.1: Wildtype qHTS
# Conditions: U2OS, BacMam KCNH2, thallium flux FluxOr; at 1.84 µM; hits give low values
# Outline: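 U2OS cells transduced with wild-type KCNH2 virus are loaded with FluxOr dye for 45 min, and thallium flux is measured in kinetic reads before and after stimulation buffer. Rate constants are normalized to DMSO controls.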
# On the % scale 0 is the no-effect control and ±100 the full control effect.
row,SMILES,activity change
1,COc1ccc(C(=O)NC2CC2)cc1OC1CCN(C/C=C/c2ccccc2)CC1,-83.5% (active)
2,O=C(NCc1nnnn1-c1ccc(Cl)cc1)c1ccc([N+](=O)[O-])o1,7.93%
3,COC(=O)C(Cc1c[nH]c2ccccc12)NC(=O)CCNC(=O)c1ccco1 (configuration not stated),0.0904%
4,COc1ccc(CCNC(=O)CCc2cn(C)c3ccccc23)c(OC)c1,6.58%
5,Cc1nc2ccccc2n1CC(O)c1ccccc1 (configuration not stated),-1.47%
6,O=C(Oc1ccccc1)c1ccc2nccnc2c1,-169% (active)
7,COc1cccc(NC(=O)CN2CCN(CC(=O)Nc3ccccc3Cl)CC2)c1,19.7%
8,CCOc1ccc(NC(=O)CN2CCN(CC(=O)Nc3ccc(OC)cc3)CC2)cc1,-141% (active)
9,Cc1ccccc1Nc1nc(N)nc(CN2CCN(c3ccccn3)CC2)n1,15.1%
10,CN(CC(=O)Nc1ccc(F)cc1)C(=O)c1ccc(-c2ccc(Cl)cc2)o1,-18.6%
11,O=C(O)c1ccccc1Cc1ccc(F)c2ccccc12,3.97%
12,CC1=C(N2CCN(c3ncccn3)CC2)CCC1=O,2.31%
13,COC(=O)Cn1nc(-c2ccccc2)c2cc(Cl)ccc21,-4.79%
14,Cc1nn(C)c(Cl)c1CN1CCC(n2nccc2NC(=O)C2CCCC2)CC1,26.5%
15,CCCCN1C(N)=NC[C@@H]1Cc1ccccc1,-3.39%
16,CCCCN1C(=O)C(CC(=O)NCc2cccs2)CC(C(=O)N2CCOCC2)=C1C (configuration not stated),-2.88%
17,Cc1cc(OCC(=O)Nc2nccs2)c2c(C)c(C)c(=O)oc2c1,-4.04%
18,C[C@@H]1CN([C@@H](C)CO)C(=O)CCCn2nncc2CO[C@H]1CN(C)C(=O)Nc1ccc(C(F)(F)F)cc1,-21.9%
19,O=C(C[C@H]1C[C@@H]2c3cc(NC(=O)C4CCC4)ccc3O[C@@H]2[C@H](CO)O1)NC1CCCCC1,-22.6%
20,O=C(C1CCCO1)N1CCN(C(=O)C23CC4CC(CC(C4)C2)C3)CC1 (configuration not stated),-8.69%
21,Cc1cc(NC(=O)[C@H](C)NC(=O)c2ccco2)ccc1Br,-4.82%

row,SMILES,activity change
1,CC1CN(C(=O)CCC(=O)NCc2cccnc2)c2ccccc2O1 (configuration not stated),-2.13%
2,CC(=O)c1ccc(OCC(=O)N(C)C2CCS(=O)(=O)C2)cc1 (configuration not stated),-11.1%
3,COc1ccccc1C(=O)OCC(=O)NCCNC(=O)COC(=O)c1ccccc1OC,-4.76%
4,CC1CN(C(=O)CCC(=O)NCCCN2CCC(Cc3ccccc3)CC2)c2cc(Cl)ccc2O1 (configuration not stated),-88.2% (active)
5,Cc1c(C=O)c2ccccn2c1C(=O)c1ccncc1,-70.5% (active)
6,CCOC(=O)N1CCN(CCC(=O)Nc2ccccc2)CC1,9.24%
7,Cc1c(C(=O)NNC(=O)c2ccncc2)oc2ccccc12,-13.1%
8,O=C(COC(=O)CCc1c[nH]c2ccccc12)Nc1cccc(Cl)c1,-8.07%
9,Cc1cc(=O)c2ccc(NC(=O)c3ccccc3)cc2[nH]1,13.6%
10,Clc1ccc(COn2c(-c3ccc(Cl)cc3Cl)nc3ncccc32)cc1,1.98%
11,COc1cc(OC)cc(C(=O)NCC(=O)N2CCCCCCC2)c1,8.95%
12,CCC(C)NC(=O)c1ccc(N2CCC3(CC2)OCCO3)c([N+](=O)[O-])c1 (configuration not stated),-3.92%
13,O=C(NCc1nnnn1-c1ccc(Cl)cc1)c1ccc2c(c1)OCO2,-76.9% (active)
14,Cc1cc(C)c2nc(N(CCN(C)C)C(=O)/C=C/c3cccs3)sc2c1,-136% (active)
15,Cc1ccc(Nc2nc(N)nc(CN3CCN(Cc4ccccc4)CC3)n2)cc1Cl,-75.8% (active)
16,CN(C)C(CNC(=O)c1cc(Br)c(Br)s1)c1ccco1 (configuration not stated),6.08%
17,COc1cc(-c2nnc(NC(=O)CS(=O)(=O)c3ccc(Cl)cc3)o2)cc(OC)c1OC,-3.22%
18,Cc1ccccc1SCC(=O)OCC(=O)N1CC(=O)Nc2ccccc21,7.23%
19,O=C(CCCN1C(=O)C(c2ccccc2)Oc2cccnc21)Nc1ccccc1Br (configuration not stated),-7.82%
20,Cc1ccc(NC(=O)c2ccn(C(=O)Nc3ccccc3)n2)c(C)c1,5.47%
21,CCCS(=O)(=O)N1CCC(CCOc2ccccc2)(C(=O)OCC)CC1,9.17%
